From PubChem BioAssay (NCATS) come the findings set out here.

Results filed as inconclusive are left out. Activity calls are given as the source filed them. Unless noted, the call rests on the fitted dose curve; in most records, active means well fitted curve in the direction sought with a large enough effect; inconclusive means small, poorly fitted or top-dose-only effect, or another doubt; inactive means no such curve, though single readings can be large; an effect the other way counts as inactive or inconclusive.

Experiment [1] is described as follows: qHTS assay for small molecule antagonists of retinoid X receptor alpha signaling (AID 588546; active means well fitted inhibition curve with a large enough effect in the signal ratio, with a control signal flat, not every such curve was filed as active; the % refers to the signal ratio;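 further: cells stimulated with 9-cis-retinoic acid as agonist; on the % scale 0 is the no-effect control and ±100 the full control effect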). The note with it: HEK293T RXRa-UAS-bla, beta-lactamase ratio, antagonist mode; measured here: W530 green channel, cytotoxicity proxy. Summed up:
(§1)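 Beta-lactamase reporter inhibition, read as CCF4 fluorescence ratio (ex 405, em 460/530 nm) after 2 h at RT. HEK293T UAS-bla cells, 2500/well, were stimulated with 9-cis-RA at 500 or 100 nM final alongside test compound for 18 h at 37 C.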
(In general: In qHTS, concentration-response curves come from the screen itself.)

Experiment [2] deals with Retinoic acid receptor RXR-alpha (Homo sapiens) (UniProt P19793). The experiment is described as above. The note with it: HEK293T RXRa-UAS-bla, beta-lactamase ratio, antagonist mode. Summed up:
as §1

For experiment [3], the target named is Thyroid hormone receptor beta (Homo sapiens) (UniProt P10828). Put plainly: qHTS assay for small molecule antagonists of thyroid hormone receptor beta signaling (AID 588547; active means well fitted inhibition curve with a large enough effect in the signal ratio, with a control signal flat, not every such curve was filed as active; the % refers to the signal ratio;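 further: cells stimulated with 0.4 nM T3 agonist during compound exposure; series mostly up to about 77 µM; on the % scale 0 is the no-effect control and ±100 the full control effect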). Particulars: TR-UAS-bla HEK293, beta-lactamase ratio, antagonist mode, 18 h. In a few lines: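 Inhibition of T3-driven (0.4nM final) beta-lactamase reporter activity was measured over 0.59 nM to 92 uM compound after 18 h at 37 C. The cells were GripTite HEK293 TR-UAS-bla in charcoal/dextran-stripped serum, with CCF4 ratio read-out and IC50 from Hill fits.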

In experiment [4] the target is Voltage-gated inwardly rectifying potassium channel KCNH2 (Homo sapiens) (UniProt Q12809). Description: qHTS Assay for Small Molecule Inhibitors of the Human hERG Channel Activity (AID 588834).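 Further: top concentration of the series differs between compounds; on the % scale 0 is the no-effect control and ±100 the full control effect; lower thallium flux fluorescence means stronger hERG block; nearly all actives have a fitted effect of over 50% in size.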 Summed up:
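In hERG-transduced U2OS cells, dye-loaded for 1 hr at room temperature in dark, test compounds incubated 10 min at 37 °C before thallium stimulation. AC50 values derived by Hill modelling of concentration-response.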

Experiment [5] in a line: qHTS assay for small molecule agonists of the antioxidant response element (ARE) signaling pathway (AID 651741; active means well fitted activation curve with a large enough effect in the signal ratio; the % refers to the signal ratio; further: % of control where 0% means no effect). In a few lines: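 Beta-lactamase reporter under ARE control in HepG2 cells, 2,000 per well, was induced by 16 h compound treatment at 37 C. Read-out was fluorescence from LiveBLAzer B/G FRET substrate after 2 h at room temperature.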
Experiment [6] is described as follows: qHTS assay for small molecule activators of the p53 signaling pathway (AID 651743; active means well fitted activation curve with a large enough effect in the signal ratio, not every such curve was filed as active; the % refers to the signal ratio; further: series mostly up to about 92 µM; % of control where 0% means no effect). Particulars: HCT-116 p53RE-bla, beta-lactamase FRET ratio, 16 h; activation: stronger effect = higher value. Summed up:
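After 16 hours compound treatment at 37 C, HCT-116 cells stably expressing p53RE-driven beta-lactamase were loaded with LiveBLAzer B/G FRET substrate for 2 hours at room temperature. Fluorescence intensity served as the p53 activation read-out.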

Experiment [7] is described as follows: qHTS assay for small molecule activators of the nuclear factor-kappa B (NF-kB) signaling pathway (AID 651749; active means well fitted activation curve with a large enough effect in the signal ratio; the % refers to the signal ratio; further: series mostly up to about 77 µM; % of control where 0% means no effect). The note with it: NF-kB-bla ME-180 cells, beta-lactamase FRET ratio, 16 h; activation: stronger effect = higher value. In a few lines: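 Activation measured after 16 hr compound treatment at 37C, 5% CO2, of 2,000 ME-180 cells/well stably expressing an NF-kB response element–driven beta-lactamase reporter, via FRET-disruption fluorescence.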

Experiment [8] is described as follows: qHTS assay for small molecule disruptors of the mitochondrial membrane potential - 1 hr assay (AID 651754; calls by dose curve; further: on the % scale 0 is the no-effect control and ±100 the full control effect; nearly all actives have a fitted effect of over 35% in size). In a few lines: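 Loss of mitochondrial potential shifts the cationic dye from red mitochondrial aggregates to green cytoplasmic monomers. Cells (HepG2) are treated with compound for 1 hr before a 30 min dye incubation at 37C.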
Experiment [9] can be described thus: qHTS assay for small molecule disruptors of the mitochondrial membrane potential - 5 hr assay (AID 651755; calls by dose curve; further: on the % scale 0 is the no-effect control and ±100 the full control effect; nearly all actives have a fitted effect of over 40% in size). In a few lines:
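Membrane-potential dye readout: red aggregate (540 ex/590 em) versus green monomer (490 ex/535 em) fluorescence after 30 min dye loading, following 5 hr compound exposure at 37C of overnight-plated HepG2 cells.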

For experiment [10], the target named is Tumor necrosis factor (Homo sapiens) (UniProt P01375). Description: qHTS assay to identify small molecules that stimulate Tumor Necrosis Factor-alpha (TNF-alpha) secretion (AID 651757; active means well fitted curve in the direction sought with a large enough effect in the signal ratio; the % refers to the signal ratio; further: 0% is about no effect). Summed up:
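Human monocytic THP-1 cells are plated, treated with compound and held at 37 C for 17 hrs. Labeled anti-TNF-alpha antibody mixture is then added; after 3 hr at room temperature, TR-FRET signal reports secreted TNF-alpha.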

Experiment [11] in a line: qHTS assay for environmental chemicals that activate the Aryl hydrocarbon Receptor (AhR) signaling pathway (AID 651777). Further: % of control where 0% means no effect; nearly all actives have a fitted effect of over 15% in size. The note with it: 1A2-DRE human hepatoma cells, luciferase, 24 h; activation: stronger effect = higher value. In a few lines:
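Human hepatoma 1A2-DRE cells, stably carrying a dioxin response element and CYP1A2 promoter driving luciferase, were exposed to compounds for 24 hr at 37 C and 5% CO2. Luciferase signal was then read after 30 min One-Glo at room temperature.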

Experiment [12] has as its target Peroxisome proliferator-activated receptor alpha (Homo sapiens) (UniProt Q07869). Put plainly: qHTS assay for small molecule agonists of the peroxisome proliferator-activated receptor alpha (PPARalpha) signaling pathway (AID 651778). Further: % of control where 0% means no effect. Particulars: PathHunter PPARalpha complementation, chemiluminescence, 6 h; stronger effect = higher value. In a few lines: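 Chemiluminescence from complemented enzyme reported PPARalpha activation in cells after 6 hr of compound treatment at 37 C. The detection reagent was incubated for 60 min at room temperature, and compounds were scored as agonists.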

A short description of experiment [13]: qHTS assay for small molecule agonists of the antioxidant response element (ARE) signaling pathway measured by Nrf2-dependant transcriptional activity (AID 720636; active means well fitted curve in the direction sought with a large enough effect in the repeat runs; an effect the other way counts as inactive or inconclusive; further: % of control where 0% means no effect). Summed up: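 ARE-luc HepG2 cells carrying an Nrf2-responsive luciferase reporter were plated in medium with 1% dialyzed FBS, left 6 hr at 37 C to attach, then exposed to compound for 16 hr. Luciferase luminescence was read after ONE-Glo addition.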

A short description of experiment [14]: qHTS assay for small molecule antagonists of the retinoid-related orphan receptor gamma (ROR-gamma) signaling pathway - cell viability counter screen (AID 720652; active means well fitted curve in the direction sought with a large enough effect in the repeat runs; an effect the other way counts as inactive or inconclusive;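 further: CHO reporter cells with doxycycline-induced ROR-gamma expression; series mostly up to about 92 µM; compound exposure lasted 16 hr before ATP read; on the % scale 0 is the no-effect control and ±100 the full control effect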). In a few lines:
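Steps: seed CHO cells bearing TET-inducible ROR and ROR response element-luciferase; rest 5 hr at 37 C; add compound, then doxycycline; incubate 16 hr; add CellTiter-Glo and read luminescence as ATP-based viability.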

Experiment [15] in a line: qHTS assay for cell viability of HEK293 cells (AID 743288). Further: on the % scale 0 is the no-effect control and ±100 the full control effect; nearly all actives have a fitted effect of over 50% in size. The note with it: ATP luminescence (CellTiter-Glo), 18 h; max response: stronger effect = lower value. In a few lines: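 After 18 h compound exposure at 37 C, parental HEK293 cells (2,000/well) are lysed with CellTiter-Glo and luminescence is read following 30 min at room temperature.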
The nature of experiment [16]: qHTS assay for cell viability of the p53RE-bla HCT-116 cell line (AID 743292). Further: on the % scale 0 is the no-effect control and ±100 the full control effect; nearly all actives have a fitted effect of over 55% in size. In a few lines:
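CellSensor p53RE-bla HCT-116 cells, 4,000/well, preincubated 5 h at 37 C, then exposed to compounds in DMSO for 16 h at 37 C. Viability read as CellTiter-Glo luminescence (intracellular ATP) after 30 min at room temperature.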

A short description of experiment [17]: qHTS for Inhibitors of the Functional Ribonucleoprotein Complex (vRNP) of Lassa (LASV) Arenavirus: LASV Primary Screen - GLuc reporter signal (AID 1347082; calls by dose curve; tested in HEK293 reporter line; further: series mostly up to about 57 µM; on the % scale 0 is the no-effect control and ±100 the full control effect; nearly all actives have a fitted effect of over 60% in size).
Experiment [18] is described as follows: qHTS for Inhibitors of the Functional Ribonucleoprotein Complex (vRNP) of Lassa (LASV) Arenavirus: Viability assay - alamar blue signal for LASV Primary Screen (AID 1347083; calls by dose curve; tested in HEK293 reporter line; further: series mostly up to about 57 µM; on the % scale 0 is the no-effect control and ±100 the full control effect; nearly all actives have a fitted effect of over 80% in size).
A short description of experiment [19]: qHTS for Inhibitors of the Functional Ribonucleoprotein Complex (vRNP) of Lymphocytic Choriomeningitis Arenaviruses (LCMV): Viability assay - alamar blue signal for LCMV Primary Screen (AID 1347085; calls by dose curve; tested in HEK293 reporter line; further: series mostly up to about 57 µM; on the % scale 0 is the no-effect control and ±100 the full control effect; nearly all actives have a fitted effect of over 80% in size).
Experiment [20] deals with Nucleoprotein (Lymphocytic choriomeningitis virus (strain Armstrong)) (UniProt P09992). Put plainly: qHTS for Inhibitors of the Functional Ribonucleoprotein Complex (vRNP) of Lymphocytic Choriomeningitis Arenaviruses (LCMV): LCMV Primary Screen - GLuc reporter signal (AID 1347086; calls by dose curve; further: series mostly up to about 57 µM; on the % scale 0 is the no-effect control and ±100 the full control effect; nearly all actives have a fitted effect of over 70% in size).
In experiment [21] the target is Nuclear receptor subfamily 1 group I member 2 (Rattus norvegicus) (UniProt Q9R1A7). Put plainly: qHTS assay for small molecule activators of the rat pregnane X receptor (rPXR) signaling pathway (AID 651751; call rule not given here; further: 0% is about no effect). Particulars: rPXR reporter cells, luciferase (One-Glo), 24 h.
A short description of experiment [22]: qHTS assay for small molecule activators of the human pregnane X receptor (PXR) signaling pathway (AID 720659; call rule not given here; further: 0% is about no effect).

Sequence of Voltage-gated inwardly rectifying potassium channel KCNH2 (Homo sapiens) (Q12809 whole entry, looked up): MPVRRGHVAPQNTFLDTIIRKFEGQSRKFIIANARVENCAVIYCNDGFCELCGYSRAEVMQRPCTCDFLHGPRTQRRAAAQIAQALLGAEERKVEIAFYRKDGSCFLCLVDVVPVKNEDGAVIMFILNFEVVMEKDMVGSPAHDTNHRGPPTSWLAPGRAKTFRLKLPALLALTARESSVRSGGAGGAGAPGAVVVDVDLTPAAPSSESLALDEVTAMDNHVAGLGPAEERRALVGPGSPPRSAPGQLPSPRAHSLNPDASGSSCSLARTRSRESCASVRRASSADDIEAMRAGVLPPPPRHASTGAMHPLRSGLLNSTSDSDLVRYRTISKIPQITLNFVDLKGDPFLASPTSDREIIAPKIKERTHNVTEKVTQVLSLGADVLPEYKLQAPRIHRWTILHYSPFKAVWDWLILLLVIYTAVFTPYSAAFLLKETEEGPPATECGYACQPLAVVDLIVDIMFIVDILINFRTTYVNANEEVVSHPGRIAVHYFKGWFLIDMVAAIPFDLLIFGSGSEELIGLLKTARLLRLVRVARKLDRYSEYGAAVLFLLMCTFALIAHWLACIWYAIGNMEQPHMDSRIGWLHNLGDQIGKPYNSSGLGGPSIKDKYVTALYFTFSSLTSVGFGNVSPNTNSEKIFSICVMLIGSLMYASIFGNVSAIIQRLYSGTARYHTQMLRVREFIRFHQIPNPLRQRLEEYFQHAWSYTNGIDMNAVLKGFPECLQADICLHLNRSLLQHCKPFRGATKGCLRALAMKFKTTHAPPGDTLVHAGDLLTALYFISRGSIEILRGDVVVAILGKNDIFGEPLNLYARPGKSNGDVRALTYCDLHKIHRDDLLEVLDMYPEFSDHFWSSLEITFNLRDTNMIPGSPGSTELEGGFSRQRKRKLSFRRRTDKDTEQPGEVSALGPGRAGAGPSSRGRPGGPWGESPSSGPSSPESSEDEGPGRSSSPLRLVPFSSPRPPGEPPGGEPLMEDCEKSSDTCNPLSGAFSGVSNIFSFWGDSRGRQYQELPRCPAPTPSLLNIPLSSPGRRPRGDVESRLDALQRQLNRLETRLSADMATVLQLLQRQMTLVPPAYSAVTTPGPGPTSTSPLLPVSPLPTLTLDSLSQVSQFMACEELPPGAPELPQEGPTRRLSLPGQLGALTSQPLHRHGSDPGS
Sequence of Retinoic acid receptor RXR-alpha (Homo sapiens) (P19793 whole entry, looked up): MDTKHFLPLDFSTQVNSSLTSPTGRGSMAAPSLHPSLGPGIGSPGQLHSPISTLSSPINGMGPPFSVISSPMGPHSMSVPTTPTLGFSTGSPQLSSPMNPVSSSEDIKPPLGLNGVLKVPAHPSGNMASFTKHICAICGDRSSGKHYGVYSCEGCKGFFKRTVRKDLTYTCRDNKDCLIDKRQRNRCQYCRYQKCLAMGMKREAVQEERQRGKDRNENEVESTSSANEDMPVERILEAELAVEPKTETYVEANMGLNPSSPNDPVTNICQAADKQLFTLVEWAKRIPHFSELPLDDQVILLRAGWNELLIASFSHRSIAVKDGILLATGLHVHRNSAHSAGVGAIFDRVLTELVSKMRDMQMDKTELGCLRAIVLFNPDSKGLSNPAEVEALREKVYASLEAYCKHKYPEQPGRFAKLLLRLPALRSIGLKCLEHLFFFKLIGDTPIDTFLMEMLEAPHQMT
Sequence of Nucleoprotein (Lymphocytic choriomeningitis virus (strain Armstrong)) (P09992 whole entry, looked up): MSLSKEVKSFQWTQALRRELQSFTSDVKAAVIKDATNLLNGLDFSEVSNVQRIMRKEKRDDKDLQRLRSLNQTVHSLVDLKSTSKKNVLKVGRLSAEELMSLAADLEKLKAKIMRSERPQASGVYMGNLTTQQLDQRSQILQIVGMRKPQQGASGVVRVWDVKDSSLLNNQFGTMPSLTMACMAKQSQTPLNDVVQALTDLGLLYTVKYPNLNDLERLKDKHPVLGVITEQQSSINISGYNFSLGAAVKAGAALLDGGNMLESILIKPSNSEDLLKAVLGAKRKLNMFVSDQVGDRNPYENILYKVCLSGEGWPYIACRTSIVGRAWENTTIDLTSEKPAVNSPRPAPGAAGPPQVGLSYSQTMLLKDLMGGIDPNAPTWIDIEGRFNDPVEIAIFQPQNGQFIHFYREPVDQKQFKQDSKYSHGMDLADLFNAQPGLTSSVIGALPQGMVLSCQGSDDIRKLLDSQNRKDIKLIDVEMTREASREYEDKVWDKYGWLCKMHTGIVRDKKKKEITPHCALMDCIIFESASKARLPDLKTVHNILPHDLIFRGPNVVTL
Sequence of Peroxisome proliferator-activated receptor alpha (Homo sapiens) (Q07869 whole entry, looked up): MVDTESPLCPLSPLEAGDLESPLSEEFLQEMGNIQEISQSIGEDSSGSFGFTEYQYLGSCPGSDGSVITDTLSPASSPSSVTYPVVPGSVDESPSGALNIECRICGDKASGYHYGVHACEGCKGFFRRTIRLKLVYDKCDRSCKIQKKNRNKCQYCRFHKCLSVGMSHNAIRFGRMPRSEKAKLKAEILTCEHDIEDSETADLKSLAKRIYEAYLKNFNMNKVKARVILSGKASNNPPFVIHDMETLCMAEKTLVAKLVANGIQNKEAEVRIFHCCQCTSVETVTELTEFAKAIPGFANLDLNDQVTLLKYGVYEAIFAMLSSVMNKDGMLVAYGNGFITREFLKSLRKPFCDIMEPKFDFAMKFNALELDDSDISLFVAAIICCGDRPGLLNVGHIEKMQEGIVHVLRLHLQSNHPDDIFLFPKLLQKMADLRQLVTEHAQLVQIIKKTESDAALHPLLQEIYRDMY
Sequence of Tumor necrosis factor (Homo sapiens) (P01375 whole entry, looked up): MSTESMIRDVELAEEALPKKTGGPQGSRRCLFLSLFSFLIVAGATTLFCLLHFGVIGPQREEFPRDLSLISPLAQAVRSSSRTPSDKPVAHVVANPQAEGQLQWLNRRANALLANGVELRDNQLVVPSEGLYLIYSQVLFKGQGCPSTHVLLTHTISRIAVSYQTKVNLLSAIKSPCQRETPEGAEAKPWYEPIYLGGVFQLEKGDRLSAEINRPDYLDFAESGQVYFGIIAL
Sequence of Nuclear receptor subfamily 1 group I member 2 (Rattus norvegicus) (Q9R1A7 whole entry, looked up): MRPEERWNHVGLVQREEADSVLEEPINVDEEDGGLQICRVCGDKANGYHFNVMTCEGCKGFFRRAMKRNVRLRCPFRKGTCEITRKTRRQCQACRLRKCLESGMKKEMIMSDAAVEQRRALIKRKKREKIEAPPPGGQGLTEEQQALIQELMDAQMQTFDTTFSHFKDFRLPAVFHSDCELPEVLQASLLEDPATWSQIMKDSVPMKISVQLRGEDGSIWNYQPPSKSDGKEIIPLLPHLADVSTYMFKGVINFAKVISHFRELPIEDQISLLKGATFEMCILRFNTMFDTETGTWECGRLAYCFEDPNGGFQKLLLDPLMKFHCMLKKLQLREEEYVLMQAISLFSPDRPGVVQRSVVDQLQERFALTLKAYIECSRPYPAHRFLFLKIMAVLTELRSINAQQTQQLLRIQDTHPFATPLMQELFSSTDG
Sequence of Thyroid hormone receptor beta (Homo sapiens) (P10828 whole entry, looked up): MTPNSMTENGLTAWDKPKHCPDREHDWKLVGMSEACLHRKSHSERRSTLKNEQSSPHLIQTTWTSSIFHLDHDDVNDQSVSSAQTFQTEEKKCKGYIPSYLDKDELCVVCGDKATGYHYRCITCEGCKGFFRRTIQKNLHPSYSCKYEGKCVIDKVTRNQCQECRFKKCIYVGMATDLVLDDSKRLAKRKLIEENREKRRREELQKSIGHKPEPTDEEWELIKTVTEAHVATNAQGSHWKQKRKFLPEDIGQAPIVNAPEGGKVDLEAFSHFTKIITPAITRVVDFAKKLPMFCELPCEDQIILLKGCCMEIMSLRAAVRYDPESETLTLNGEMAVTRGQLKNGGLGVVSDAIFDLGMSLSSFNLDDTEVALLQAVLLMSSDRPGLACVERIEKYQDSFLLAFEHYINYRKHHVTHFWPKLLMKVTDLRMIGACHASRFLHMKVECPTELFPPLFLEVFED

With `Oc1ccccc1Cl`, the max response in experiment [1] was -10.5%; in experiment [2] it was 10.4% (inactive); in experiment [12], -3.34% (inactive); in experiment [15], -13.2% (inactive); in [21] it was 0.452% (inactive). Moreover, in experiment [3], the activity change % (negative = inhibition) is -7.68% (inactive). The Potency result in experiment [4], in experiment [5], in experiment [8], in experiment [9], in [13] and in experiment [17] was “inactive” each time. Moreover, the Potency result in experiment [18], in [19] and in experiment [20] was “inactive” in each case. Moreover, the activation in experiment [6] was -5.71% (inactive); in experiment [7], -1.13% (inactive); in [11], 0.249% (inactive). Moreover, the molecule was called inactive in experiment [10], in [14], in experiment [16] and in experiment [22].
